# Source: PubChem (several laboratories)
# An excerpt weighted towards active compounds, which were near 3.5% of everything screened.
# BoNT-A LC inh2: inhibitors of Botulinum neurotoxin A light chain protease | inhibition, % at 10 µM | hit rate 0.17% among 360,000 | multiplex microsphere protease substrate cleavage, flow cytometry
# BoNT F protease: inhibitors of Botulinum neurotoxin F light chain protease | AID 588497 | hit rate 0.22% among 360,000 | inhibition, % at 10 µM | Multiplex microsphere protease cleavage assay, flow cytometry; in the data active means inhibition above about 35%, passing the limit was not always enough; inconclusive means no clear call, values can overlap the other calls
# Autofluor counter: compound fluorescence in toxin protease inhibitor counterscreen; compound autofluorescence counterscreen, microsphere flow cytometry; active compounds read high; AID 624483; hit rate 3.1% among 360,000; fluorescence intensity (test concentration not listed); in the data active means fluorescence intensity above about 16000; inconclusive means no clear call, values can overlap the other calls
# Anthrax LF inh2: anthrax lethal factor protease inhibition | P15917 | multiplex microsphere protease cleavage assay, LF | inhibition, % at 10 µM | hit rate 0.12% among 360,000 | AID 588501
# Target sequence (P15917 whole entry, looked up): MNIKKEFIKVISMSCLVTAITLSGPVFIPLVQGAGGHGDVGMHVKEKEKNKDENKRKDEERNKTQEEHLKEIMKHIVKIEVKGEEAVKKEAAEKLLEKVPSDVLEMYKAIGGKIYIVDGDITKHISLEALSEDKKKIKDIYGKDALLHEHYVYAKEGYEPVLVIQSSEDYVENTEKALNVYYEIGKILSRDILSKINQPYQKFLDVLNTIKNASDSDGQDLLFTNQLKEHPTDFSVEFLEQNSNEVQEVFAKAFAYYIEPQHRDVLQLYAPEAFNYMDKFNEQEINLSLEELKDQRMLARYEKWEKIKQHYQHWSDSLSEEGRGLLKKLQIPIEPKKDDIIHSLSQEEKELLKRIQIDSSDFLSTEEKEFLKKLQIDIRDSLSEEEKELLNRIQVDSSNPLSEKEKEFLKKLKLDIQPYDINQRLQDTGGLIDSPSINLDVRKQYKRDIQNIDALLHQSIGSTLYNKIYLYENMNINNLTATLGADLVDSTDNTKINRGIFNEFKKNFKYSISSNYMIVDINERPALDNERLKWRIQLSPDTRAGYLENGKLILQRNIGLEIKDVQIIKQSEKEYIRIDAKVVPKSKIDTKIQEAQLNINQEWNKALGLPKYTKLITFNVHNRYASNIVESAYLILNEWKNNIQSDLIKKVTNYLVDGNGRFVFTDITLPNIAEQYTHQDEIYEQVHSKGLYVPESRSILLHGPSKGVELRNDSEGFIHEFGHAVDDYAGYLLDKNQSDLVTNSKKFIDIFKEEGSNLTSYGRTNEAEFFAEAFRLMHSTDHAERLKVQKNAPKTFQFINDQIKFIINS
# 3CLpro inhibitor: SARS-CoV 3CLpro protease inhibition. recombinant SARS-CoV 3CLpro, quenched FRET peptide cleavage. inhibition, % at 6 µM. hit rate 0.14% among 290,000. AID 1706; in the data active means inhibition above about 12%
# Numbers stand for hits; – = inactive; ? = inconclusive; · = not tested or not shown. Unless noted, no stated cut-off is given here; in the data, active means inhibition above about 30%; inconclusive means no clear call, values can overlap the other calls; inactive means below that.
SMILES,BoNT-A LC inh2,BoNT F protease,Autofluor counter,Anthrax LF inh2,3CLpro inhibitor
CC(C)(C)P(=O)(CO)c1ccccc1 (centres undefined),–,–,19072,–,–
COCCn1c(SCC(=O)NCc2cccs2)nnc1-c1ccc(OC)cc1,–,–,–,–,–
Cn1c(SCc2cccc3ccccc23)nnc1-c1ccco1,–,–,–,–,–
COc1ccc(-c2nsc(C(=O)N(c3ccc(F)cc3)C(C(=O)NC3CCCC3)c3ccc(OC)cc3)c2N)cc1 (centres undefined),–,–,23904,–,–
COc1ccc(C(=O)Nc2ccccc2N2CCOCC2)cc1S(=O)(=O)N1CCCC1,–,–,–,–,·
CCOc1ccc(C(=O)NC(=S)Nc2ccccc2N2CCC(C)CC2)cc1[N+](=O)[O-],–,–,?,–,–
O=C(NC1CC1)C1CCN(c2ccc(S(=O)(=O)N3CCOCC3)cc2Cl)CC1,–,–,22681,–,–
CC(C)(C)C(=O)CN1C(=O)C2(OCCO2)c2ccccc21,–,–,–,–,–
O=C(c1cccs1)N1CCN(C2CCN(Cc3ccccc3)CC2)CC1,–,–,–,–,–
COc1ccc(C2=Nn3c(nnc3-c3ccco3)SC2)cc1,–,–,17209,–,–
Cn1cc(CN2CCc3ccccc3C2)c2ccccc21,–,–,21029,–,–
O=c1[nH]c(=S)n(CCC2=CCCCC2)c(O)c1C=NCc1cccnc1,?,–,24166,–,–
CCOc1ccc(S(=O)(=O)n2cc(-c3ccccc3)c(N)n2)cc1,–,–,23986,–,–
Cc1cccc(N(C(=O)c2cnc3n(c2=O)CCS3)C2CCCCC2)c1,–,–,22301,–,–
Cc1ccccc1OCCN1CCCC1,–,?,–,–,–
COc1cccc(CNC(=O)CC2C(=O)NCCN2Cc2ccoc2)c1OC (centres undefined),–,–,–,–,–
COC(=O)C1=C(Nc2ccc(C)cc2)C=C(C)C(C(=O)OC)C1c1ccc(OC)cc1 (centres undefined),–,–,–,–,–
CCc1ccc(NC(=O)c2cc(C)on2)cc1,–,–,–,–,–
Cc1c(C(=N)C(C#N)C#N)c(=N)oc2c1ccc1ccccc12,–,–,–,–,–
O=C(CCC(=O)c1ccc(Oc2ccccc2)cc1)Nc1ccc(Cl)cc1Cl,–,–,–,–,–
Cc1ccc(S(=O)(=O)N2CCC(C(=O)N[C@H](C(=O)NCC3CCCO3)C(C)C)CC2)cc1 (some centres undefined),–,–,20985,–,–
COc1ccc(S(=O)(=O)NCC2CCCO2)cc1NC(=O)c1ccccc1 (centres undefined),–,–,–,–,–
O=C(COC(=O)CCc1ccc(S(=O)(=O)N2CCOCC2)cc1)Nc1ncc(C(F)(F)F)cc1Cl,–,–,25667,–,–
COc1ccc(-c2nc3ccccc3s2)cc1O,–,–,–,–,–
COc1cc(C2CC(=O)Oc3cc(C)c(Br)c(C)c32)cc(OC)c1OC (centres undefined),–,–,–,–,·
SMILES,BoNT-A LC inh2,BoNT F protease,Autofluor counter,Anthrax LF inh2,3CLpro inhibitor
Cc1nnc(-c2cnn(-c3ccccc3)c2N)n1Cc1ccncc1,?,–,20279,–,–
CCC1(C)Cc2c(sc3c2c2ncnn2c2nnc(SCC(=O)NCc4ccco4)n32)CO1 (centres undefined),–,–,–,–,–
CCOc1ccc(CC(=O)Nc2sc(Cc3ccccc3)c(C)c2C(N)=O)cc1OCC,–,–,23316,–,–
Clc1cccc(Cc2ccc(Cl)nn2)c1,–,–,–,–,–
CCc1c(C)sc(NC(=O)Cn2nc(C(F)(F)F)c3c2CCCC3)c1C#N,–,–,22610,–,–
CN(C)c1cccc2c(C#N)ccc(N(C)C)c12,–,–,–,–,–
CC(=O)Nc1cccc(C(=O)Nc2ccc(S(=O)(=O)N3CCCCC3)cc2)c1,–,–,–,–,·
c1ccc(CNc2ncn[nH]2)cc1,–,–,–,–,·
Cc1ccc(C2CC2c2n[nH]c(=S)n2-c2ccc(C)cc2)cc1 (centres undefined),?,–,24709,–,–
CCC(=O)N(CCc1ccccc1)Cc1cc2cc3c(cc2[nH]c1=O)OCO3,–,–,21744,–,–
CC(=O)Nc1ccc(-c2nnc(SCC(=O)c3ccc4c(c3)Cc3ccccc3-4)n2C)cc1,–,–,–,–,–
Cc1n[nH]c(=O)nc1NC(C)c1ccccc1 (centres undefined),–,–,22579,–,–
CCOC(=O)N1CCN(C(=O)c2cc(C)c3c(C)nn(-c4ccccc4)c3n2)CC1,–,–,23022,–,–
COC(=O)[C@H](CCSC)NC(=O)NCc1ccc(S(N)(=O)=O)cc1,–,–,–,–,–
Cc1ccccc1-c1cc2nc(C)c(C)c(=O)n2[nH]1,–,–,–,–,–
COc1ccc(C2CC(C(F)(F)F)n3nc(C(N)=O)c(Cl)c3N2)cc1OC (centres undefined),–,–,20210,–,–
COc1ccc(C)cc1NC(=O)NC1CCN(Cc2ccccc2)CC1,–,–,–,–,–
Cn1c(=O)c2cn3ncccc3c2n(C)c1=O,·,·,·,·,–
CC(C)CC1NC(=O)N(CC(=O)NC2CCCCC2)C1=O (centres undefined),–,–,–,–,·
CN(C)c1ccc(C(=O)N/N=C/c2cc(Br)cc(Br)c2O)cc1,–,–,–,?,–
CCOC(=O)Cn1cc(C=C2C(=O)N(C)C(=O)N(C)C2=O)c2ccccc21,–,40,–,–,–
Cc1cccc(C)c1NC(=O)CSc1nnc(CCCCCNC(=O)OC(C)(C)C)o1,–,–,16539,–,–
COC(=O)c1cc(C(=O)OC)n(Cc2ccc(Br)cc2)n1,?,–,21618,–,–
COC(=O)c1ccc(-n2c(C)ccc2-c2ccccc2)cc1,–,–,–,–,–
O=C(CCCN1C(=O)c2cccc3cccc(c23)C1=O)N1CCN(c2ncccn2)CC1,–,–,–,–,–
SMILES,BoNT-A LC inh2,BoNT F protease,Autofluor counter,Anthrax LF inh2,3CLpro inhibitor
C/C(=N\NC(=O)Cc1csc(N2CCOCC2)n1)c1ccccc1,?,–,21300,–,–
COc1cc(/C=C2\SC(=S)N(CC(=O)Nc3ccccn3)C2=O)cc(OC)c1OC,39,–,–,–,–
COC(=O)CN1C(=O)C2(OCCCO2)c2cc(Br)ccc21,–,–,23376,–,–
Cc1ccc(/C(=N\S(=O)(=O)c2ccc(Br)cc2)Nc2ccccc2C)cc1,–,–,–,–,–
CC(=O)N1CCC(N(CCN2CCOCC2)C(=S)Nc2cc(C)cc(C)c2)CC1,–,–,–,–,–
O=C(NC1CCCCC1)N1CCC(c2nc3ccccc3[nH]2)CC1,–,–,22032,–,–
C/C(Cc1ccccc1)=N\NC(=O)CNC(=O)c1ccc(Cl)cc1Cl,–,36,–,?,–
CC(C)(C)NC(=O)C1CCN(C(=O)c2ccc(Br)cc2)CC1,?,–,19805,–,–
COc1ccc(C(=O)C[n+]2cc(-c3ccc(OC)cc3)n3c2CCCC3)cc1,–,–,–,–,–
COc1ccccc1N1CCN(S(=O)(=O)c2cccc(F)c2)CC1,–,–,22849,–,–
COC(=O)C(C)n1cnc2c(nnn2-c2ccc(C)cc2)c1=O (centres undefined),–,–,–,–,–
Cc1nn(-c2ccc(F)cc2)c2sc(C(=O)OCC(=O)N3CCC(C)CC3)cc12,?,–,19994,–,–
O=C(N/N=C\C=C\c1ccc2c(c1)OCO2)c1ccc(F)cc1,–,–,–,–,–
COc1ccc(Cl)cc1NC(=O)CN(C)C(=O)C1CC1,–,–,–,–,·
CCCCC(=O)NC(c1ccc(OC)c(OC)c1)c1c(O)ccc2ccccc12 (centres undefined),–,–,–,–,–
Cc1ccc(O)c(C2=NCCNC(C(F)(F)F)=C2)c1,?,–,21465,–,–
